Inconclusive results are not listed. Some structures have more than one record in an assay (separate samples or runs), and their calls can disagree. The source made the active and inactive calls. Unless noted, calls come from the whole dose curve.
How the values were obtained:
[1] = Nuclear factor erythroid 2-related factor 2/antioxidant responsive element (Nrf2/ARE) small molecule agonists: qHTS cell viability counter screen in human keratinocytes (AID 1919968; active = well fitted curve in the direction sought with a large enough effect in the repeat runs; an effect the other way counts as inactive or inconclusive; note: nearly all actives have a fitted effect of over 55% in size; note: potency is the fitted concentration of half-maximal effect)
Outline: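 Cytotoxicity was multiplexed with the Nrf2/ARE luciferase assay in the same wells. Stably transfected HaCaT keratinocytes were treated with test compounds for 23 h at 37 C. Cell viability was then measured by CellTiter-Fluor fluorescence.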

[2] = Nuclear factor erythroid 2-related factor 2/antioxidant responsive element (Nrf2/ARE) small molecule agonists: luciferase reporter gene qHTS assay in human keratinocytes (AID 1919969); note: nearly all actives have a fitted effect of over 35% in size
[3] = molecular target: Gonadotropin-releasing hormone receptor (Homo sapiens) (UniProt P30968); assay: Human gonadotropin-releasing hormone receptor (GnRHR) small molecule agonists, calcium flux assay in GnRHR-HEK293 cells (AID 1920063); note: nearly all actives have a fitted effect of over 35% in size
Chain of Gonadotropin-releasing hormone receptor (Homo sapiens) (P30968 whole entry, looked up): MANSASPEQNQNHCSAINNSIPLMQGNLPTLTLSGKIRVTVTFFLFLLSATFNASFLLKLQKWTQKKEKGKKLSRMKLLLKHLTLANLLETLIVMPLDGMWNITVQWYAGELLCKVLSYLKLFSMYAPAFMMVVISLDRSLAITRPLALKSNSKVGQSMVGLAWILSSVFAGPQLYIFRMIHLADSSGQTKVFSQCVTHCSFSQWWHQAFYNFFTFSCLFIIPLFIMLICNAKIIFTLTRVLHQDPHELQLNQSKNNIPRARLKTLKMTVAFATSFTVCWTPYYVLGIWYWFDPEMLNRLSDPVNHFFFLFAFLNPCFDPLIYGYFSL
Outline: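 Agonist activity was measured as intracellular calcium flux in HEK293 cells engineered to stably express human GnRHR. After dye loading for 1 hour at 37 C, compounds in DMSO were added and fluorescence was followed for 3 minutes.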

[4] = molecular target: KiSS-1 receptor (Homo sapiens) (UniProt Q969F8); assay: Human kisspeptin (KISS1R) small molecule agonists, calcium flux assay in KISS1R-HEK293 cells (AID 1920064; active = well fitted curve in the direction sought with a large enough effect in the repeat runs; an effect the other way counts as inactive or inconclusive)
Chain of KiSS-1 receptor (Homo sapiens) (Q969F8 whole entry, looked up): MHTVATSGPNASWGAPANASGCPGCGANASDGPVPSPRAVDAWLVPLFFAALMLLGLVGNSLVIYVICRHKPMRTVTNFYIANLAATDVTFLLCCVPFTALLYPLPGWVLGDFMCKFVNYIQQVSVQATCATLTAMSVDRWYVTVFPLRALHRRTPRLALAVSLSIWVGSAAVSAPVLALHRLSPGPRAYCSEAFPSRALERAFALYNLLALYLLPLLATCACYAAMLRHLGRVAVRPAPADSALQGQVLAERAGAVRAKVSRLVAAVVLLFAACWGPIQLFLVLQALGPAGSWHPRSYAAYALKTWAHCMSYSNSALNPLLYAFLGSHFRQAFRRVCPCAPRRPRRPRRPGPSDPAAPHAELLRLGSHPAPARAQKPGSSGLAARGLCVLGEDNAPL
Outline: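 Agonist activity is monitored as intracellular calcium rise in engineered HEK293 cells carrying human KISS1R. Cells are dye-loaded for 1 h at 37 C before compound addition, and fluorescence is recorded for 3 min.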

[5] = G protein-coupled receptor (GPCR) small molecule agonists, calcium flux assay: HEK293 wild type cell line counter screen (AID 1920065)
Outline: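 Seed cells, incubate 18 h (37 C, 5% CO2); add calcium dye, 1 h at 37 C; pin-transfer compounds, ATP control or DMSO; read fluorescence 480/540 nm each second for 3 min.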

[6] = p53 small molecule agonists, cell-based qHTS assay with human liver microsomes (AID 1963577)
Outline: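 Cells carrying a p53-responsive bla reporter were rested 5 h (37 C, 5% CO2) before compound transfer. Human liver microsomes plus NADPH, 0.5 mg/mL final apiece, supplied metabolism during the 16 h 37 C exposure.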

[7] = p53 small molecule agonists, cell-based qHTS assay with rat liver microsomes (AID 1963578)
Outline: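 Fluorescence from a beta-lactamase reporter under a p53 response element was measured after cells had been incubated 16 h at 37 C with test compound and rat liver microsomes plus NADPH (0.5 mg/mL final each).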

[8] = p53 small molecule agonists, cell-based qHTS assay with human liver microsomes: qHTS cell viability counter screen (AID 1963579); note: nearly all actives have a fitted effect of over 45% in size
Outline: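 Seed p53RE-bla cells at 4,000 per well; incubate 5 h at 37 C; add compound, human liver microsomes and NADPH; incubate 16 h at 37 C; add CellTiter-Glo; after 30 min at room temperature, read luminescence.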

[9] = p53 small molecule agonists, cell-based qHTS assay with rat liver microsomes: qHTS cell viability counter screen (AID 1963580); note: nearly all actives have a fitted effect of over 45% in size; note: potency is the fitted concentration of half-maximal effect
Outline: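 Rat liver microsome (0.5 mg/mL final) and NADPH (0.5 mg/mL final) co-incubation with compounds for 16 h at 37 C on HCT-116 p53RE-bla cells; cytotoxicity taken from intracellular ATP luminescence.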

[10] = p53 small molecule agonists, cell-based qHTS assay: qHTS cell viability counter screen (AID 1963581); note: nearly all actives have a fitted effect of over 45% in size
Outline: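 Viability was counter-screened in parallel with the p53 agonist reporter by measuring intracellular ATP luminescence in the same HCT-116 p53RE-bla wells after 16 h compound treatment at 37 C.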

[11] = p53 small molecule agonists, cell-based qHTS assay (AID 1963582; active = well fitted activation curve with a large enough effect in the signal ratio in the repeat runs, not every such curve was filed as active; the % refers to the signal ratio)
Outline: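 Cells carrying a p53-responsive bla reporter are treated with test compounds for 16 h at 37 C; beta-lactamase activity is then detected with LiveBLAzer B/G FRET substrate after 2 h at room temperature.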

[12] = molecular target: 5-hydroxytryptamine receptor 2A (Homo sapiens) (UniProt P28223); assay: 5-hydroxytryptamine receptor 2A (HTR2A) small molecule antagonists, cell-based qHTS assay (AID 1963586); note: nearly all actives have a fitted effect of over 45% in size
Chain of 5-hydroxytryptamine receptor 2A (Homo sapiens) (P28223 whole entry, looked up): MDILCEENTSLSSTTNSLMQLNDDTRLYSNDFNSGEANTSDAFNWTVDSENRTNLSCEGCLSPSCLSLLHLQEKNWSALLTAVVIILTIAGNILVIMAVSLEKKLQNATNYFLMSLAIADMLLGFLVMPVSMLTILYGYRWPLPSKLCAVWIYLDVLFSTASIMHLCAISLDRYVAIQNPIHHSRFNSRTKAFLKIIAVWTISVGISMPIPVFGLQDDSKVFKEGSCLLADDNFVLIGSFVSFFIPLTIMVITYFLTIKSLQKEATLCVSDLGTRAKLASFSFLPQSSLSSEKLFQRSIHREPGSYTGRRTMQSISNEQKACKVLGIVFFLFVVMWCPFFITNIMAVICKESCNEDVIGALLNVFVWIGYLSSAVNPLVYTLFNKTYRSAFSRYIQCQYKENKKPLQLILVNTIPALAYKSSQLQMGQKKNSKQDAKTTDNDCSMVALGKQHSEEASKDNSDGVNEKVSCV
Outline: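 CHO cells stably expressing human HTR2A were plated for 18 h at 37 C, then loaded with calcium dye for 1 h. Compounds were preincubated 5 min at room temperature before DOI (4 nM solution) was added. Kinetic fluorescence was read for 3 min.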

[13] = molecular target: 5-hydroxytryptamine receptor 2A (Homo sapiens) (UniProt P28223); assay: 5-hydroxytryptamine receptor 2A (HTR2A) small molecule agonists, cell-based qHTS assay (AID 1963587); note: nearly all actives have a fitted effect of over 30% in size
Outline: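 Kinetic calcium-flux fluorescence (2 min, 1 sec intervals) after compound addition in agonist mode. HTR2A-CHO cells were cultured 18 h, then dye-loaded 1 h at 37 C.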

[14] = molecular target: Muscarinic acetylcholine receptor M1 (Homo sapiens) (UniProt P11229); assay: Cholinergic receptor muscarinic 1 (CHRM1) small molecule antagonists, cell-based qHTS assay (AID 1963588); note: nearly all actives have a fitted effect of over 40% in size
Chain of Muscarinic acetylcholine receptor M1 (Homo sapiens) (P11229 whole entry, looked up): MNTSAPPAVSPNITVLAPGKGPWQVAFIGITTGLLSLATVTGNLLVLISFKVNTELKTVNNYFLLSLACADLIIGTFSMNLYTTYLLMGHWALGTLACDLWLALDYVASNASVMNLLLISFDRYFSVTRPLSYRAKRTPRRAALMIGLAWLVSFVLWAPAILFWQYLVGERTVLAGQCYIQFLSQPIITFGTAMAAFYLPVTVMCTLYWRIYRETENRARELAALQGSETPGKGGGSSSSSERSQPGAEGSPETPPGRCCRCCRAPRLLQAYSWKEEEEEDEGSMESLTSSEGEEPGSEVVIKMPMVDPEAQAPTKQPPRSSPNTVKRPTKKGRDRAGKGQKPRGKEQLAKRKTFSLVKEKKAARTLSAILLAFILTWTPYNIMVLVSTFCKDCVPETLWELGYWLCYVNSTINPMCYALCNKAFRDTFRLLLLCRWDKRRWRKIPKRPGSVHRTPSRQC
Outline: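 Compounds were tested at 15 concentrations in three independent runs. Dye-loaded CHRM1-CHO cells were exposed 5 min at room temperature before stimulation by acetylcholine added at 50nM. Intracellular calcium was read kinetically on FDSS for 3 min.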

[15] = molecular target: Muscarinic acetylcholine receptor M1 (Homo sapiens) (UniProt P11229); assay: Cholinergic receptor muscarinic 1 (CHRM1) small molecule agonists, cell-based qHTS assay (AID 1963589); note: nearly all actives have a fitted effect of over 35% in size
Outline: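 Cells were plated and incubated 18 h at 37 C/5% CO2, loaded with calcium dye for 1 h at 37 C, then treated with compounds in DMSO. Fluorescence was recorded kinetically at 1 sec intervals.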

[16] = cAMP Responsive Elements (CRE) small molecule agonists, cell-based qHTS assay (AID 1963590)
Outline: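 Cells carrying a CRE-driven beta-lactamase reporter (HEK 293T) are seeded, incubated overnight (18 h), and treated with test compounds for 3 h at 37 C; reporter activity is then detected with a FRET substrate after 2 h at room temperature.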

[17] = cAMP Responsive Elements (CRE) small molecule antagonists, cell-based qHTS assay (AID 1963591; active = well fitted inhibition curve with a large enough effect in the signal ratio in the repeat runs, not every such curve was filed as active; the % refers to the signal ratio)
Outline: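 Cells (CRE-bla HEK 293T, DMEM with 10% dialyzed FBS and 25 mM HEPES) are seeded and incubated 18 h. Compounds are added with NKH477 agonist at 0.25 uM final for 3 h, then FRET substrate for 2 h.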

[18] = molecular target: Beta-2 adrenergic receptor (Homo sapiens) (UniProt P07550); assay: Adrenergic beta2 receptor (ADRB2) small molecule antagonists, cell-based qHTS assay (AID 1963592); note: series mostly up to about 92 µM; nearly all actives have a fitted effect of over 50% in size
Chain of Beta-2 adrenergic receptor (Homo sapiens) (P07550 whole entry, looked up): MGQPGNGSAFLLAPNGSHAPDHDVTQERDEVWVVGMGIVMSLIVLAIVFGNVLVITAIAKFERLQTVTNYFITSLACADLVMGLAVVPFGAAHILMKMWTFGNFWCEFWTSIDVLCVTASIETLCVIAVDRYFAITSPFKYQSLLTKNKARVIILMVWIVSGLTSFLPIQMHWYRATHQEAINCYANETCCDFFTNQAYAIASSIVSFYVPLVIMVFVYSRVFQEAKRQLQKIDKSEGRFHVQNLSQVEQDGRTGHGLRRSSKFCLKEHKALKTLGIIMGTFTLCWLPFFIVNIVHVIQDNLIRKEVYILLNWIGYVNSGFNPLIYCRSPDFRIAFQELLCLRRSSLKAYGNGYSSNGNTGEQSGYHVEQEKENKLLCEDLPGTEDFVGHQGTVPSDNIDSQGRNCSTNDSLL
Outline: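 Assay format: CHO-ADRB2 cells, 18-20hr seeding at 37C/5% CO2, then compound plus 1nM isoproterenol agonist mix for 0.5hr RT. Homogeneous time-resolved fluorescence cAMP detection after 1hr, expressed as 665/615 nm ratio.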

[19] = molecular target: D(2) dopamine receptor (Homo sapiens) (UniProt P14416); assay: Dopamine D2 receptor (DRD2) small molecule agonists, cell-based qHTS assay (AID 1963594); note: nearly all actives have a fitted effect of over 35% in size
Chain of D(2) dopamine receptor (Homo sapiens) (P14416 whole entry, looked up): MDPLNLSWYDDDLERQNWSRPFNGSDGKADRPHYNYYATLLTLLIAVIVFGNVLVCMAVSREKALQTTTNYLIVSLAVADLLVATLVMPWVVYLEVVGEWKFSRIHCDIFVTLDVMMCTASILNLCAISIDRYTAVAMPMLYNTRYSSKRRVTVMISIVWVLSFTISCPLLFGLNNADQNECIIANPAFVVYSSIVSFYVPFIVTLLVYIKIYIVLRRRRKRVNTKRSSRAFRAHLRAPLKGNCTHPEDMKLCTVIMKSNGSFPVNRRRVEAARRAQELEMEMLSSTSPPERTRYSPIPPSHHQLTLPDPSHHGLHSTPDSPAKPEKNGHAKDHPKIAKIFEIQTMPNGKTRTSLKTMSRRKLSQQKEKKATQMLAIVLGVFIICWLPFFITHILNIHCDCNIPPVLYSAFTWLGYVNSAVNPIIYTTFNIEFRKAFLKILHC
Outline: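 cAMP accumulation in DRD2-HEK293 cells measured by HTRF after 1 h detection; compounds added 10 min before NKH477 (200nM […]) forskolin-analogue stimulation, 30 min at room temperature, with Ro20-1724 present at 0.1 mM final.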

[20] = molecular target: D(2) dopamine receptor (Homo sapiens) (UniProt P14416); assay: Dopamine D2 receptor (DRD2) small molecule antagonists, cell-based qHTS assay (AID 1963595; active = well fitted inhibition curve with a large enough effect in the signal ratio in the repeat runs, with a control signal flat; the % refers to the signal ratio)
Outline: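 Readout: HTRF cAMP, cAMP-d2 competing with cellular cAMP for anti-cAMP cryptate, read after 1 h. Cells: DRD2-HEK293. Conditions: 0.1 mM Ro20-1724, 12 nM quinpirole, 200 nM NKH477, 30 min RT.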
% is set by controls: 0 for no effect and ±100 for the full control effect.

COC(=O)c1ccc(C(=O)OC)cc1
inactive: Potency [2] | Potency [3] | Potency [4] | Potency [5] | Potency [6] | Potency [7] | Potency [8] | Potency [10] | Potency [11] | Potency [12] | Potency [13] | Potency [14] | Potency [15] | Potency [16] | Potency [17] | Potency [18] | Potency [19] | Potency [20]
2.47 µM (active) and inactive: Potency [1]
18.5 µM (active) and inactive: Potency [9]

O=Cc1ccc(Cl)cc1
inactive: Potency [1] | Potency [2] | Potency [3] | Potency [4] | Potency [5] | Potency [6] | Potency [7] | Potency [8] | Potency [9] | Potency [10] | Potency [11] | Potency [12] | Potency [13] | Potency [14] | Potency [15] | Potency [16] | Potency [17] | Potency [18] | Potency [19] | Potency [20]

NC[C@H]1O[C@H](O[C@H]2[C@H](O)[C@@H](O[C@H]3O[C@H](CO)[C@@H](O)[C@H](N)[C@H]3O)[C@H](N)C[C@@H]2N)[C@H](N)[C@@H](O)[C@@H]1O
inactive: activity change, negative = cytotoxicity [1] -0.0182% [at 19 µM] | activity, positive = activation [2] 2.7% [at 19 µM] | activity change [3] 5.96% [at 11.8 µM, stronger effect = higher value] | activation [4] -0.341% [at 15.8 µM] | activation [5] -0.87% [at 11.8 µM] | activation [6] -1.52% [at 13.5 µM] | activation [7] -0.665% [at 13.6 µM] | activity change, negative = cytotoxicity [8] -3.3% [at 13.5 µM] | activity change, negative = cytotoxicity [9] 3.53% [at 13.5 µM] | activity change, negative = cytotoxicity [10] -25.6% [at 13.5 µM] | activation [11] 0.52% [at 13.5 µM] | activity, negative = inhibition [12] 6.4% [at 12.7 µM] | activation [13] -0.88% [at 15.9 µM] | activity, negative = inhibition [14] 7.06% [at 12.6 µM] | activation [15] -0.129% [at 15.8 µM] | activation [16] 0.862% [at 19 µM] | activity change, negative = inhibition [17] 0.145% [at 18.9 µM] | activity change, negative = inhibition [18] 5.76% [at 19 µM] | activation [19] -0.355% [at 19 µM] | activity change, negative = inhibition [20] 13% [at 18.9 µM]

CCC(=O)Nc1cccc(N)c1
inactive: Potency [1] | Potency [2] | Potency [3] | Potency [4] | Potency [5] | Potency [6] | Potency [7] | Potency [8] | Potency [9] | Potency [10] | Potency [11] | Potency [12] | Potency [13] | Potency [14] | Potency [15] | Potency [16] | Potency [17] | Potency [18] | Potency [19] | Potency [20]

FC(F)(F)c1cccc(Cl)c1
inactive: Potency [1] | Potency [2] | Potency [3] | Potency [4] | Potency [5] | Potency [6] | Potency [7] | Potency [8] | Potency [9] | Potency [10] | Potency [11] | Potency [12] | Potency [13] | Potency [14] | Potency [15] | Potency [16] | Potency [17] | Potency [18] | Potency [19] | Potency [20]

CCCCCCCN
inactive: Potency [1] | Potency [2] | Potency [3] | Potency [4] | Potency [5] | Potency [6] | Potency [7] | Potency [8] | Potency [9] | Potency [10] | Potency [11] | Potency [12] | Potency [13] | Potency [14] | Potency [15] | Potency [16] | Potency [17] | Potency [18] | Potency [19] | Potency [20]

NC(=O)c1ccc([N+](=O)[O-])cc1
inactive: Potency [1] | Potency [2] | Potency [3] | Potency [4] | Potency [5] | Potency [6] | Potency [7] | Potency [8] | Potency [9] | Potency [10] | Potency [11] | Potency [12] | Potency [13] | Potency [14] | Potency [15] | Potency [16] | Potency [17] | Potency [18] | Potency [19] | Potency [20]

Reference: PubChem BioAssay (Tox21)
